The panel holds about 83,000 compounds, 20% with a hit somewhere; the sample as a whole holds those more often.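 Each cell line was grown in a 96-well plate and treated with one concentration of compound for 48 hours. Values below 10 were considered active.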 A number with no mark means an inactive call. Activity calls are given as the source filed them.
Columns and labels:
Assay in all cases: NCI-60 one-dose screen, 48 h (100 = growth as untreated, 0 = no growth, -100 = all killed)
Conditions in all cases: 10 µM unless noted
NCI-H226 lung = tested on: NCI-H226 lung
NCI-H322M lung = tested on: NCI-H322M lung
HOP-62 NSCLC = tested on: HOP-62 NSCLC
NCI-H460 lung = tested on: NCI-H460 lung
HOP-92 NSCLC = tested on: HOP-92 NSCLC
NCI-H522 lung = tested on: NCI-H522 lung
A549/ATCC NSCLC = tested on: A549/ATCC NSCLC
786-0 renal = tested on: 786-0 renal
COLO 205 colon = tested on: COLO 205 colon
DU-145 prostate = tested on: DU-145 prostate
K-562 leukemia = tested on: K-562 leukemia
MALME-3M melanoma = tested on: MALME-3M melanoma
MDA-MB-231 breast = tested on: MDA-MB-231 breast
RXF 393 renal = tested on: RXF 393 renal
SF-268 CNS = tested on: SF-268 CNS
SF-295 CNS = tested on: SF-295 CNS
SF-539 CNS = tested on: SF-539 CNS
UACC-257 melanoma = tested on: UACC-257 melanoma
M14 melanoma = tested on: M14 melanoma

| SMILES | growth (NCI-H226 lung) | growth (NCI-H322M lung) | growth (HOP-62 NSCLC) | growth (NCI-H460 lung) | growth (HOP-92 NSCLC) | growth (NCI-H522 lung) | growth (A549/ATCC NSCLC) | growth (786-0 renal) | growth (COLO 205 colon) | growth (DU-145 prostate) | growth (K-562 leukemia) | growth (MALME-3M melanoma) | growth (MDA-MB-231 breast) | growth (RXF 393 renal) | growth (SF-268 CNS) | growth (SF-295 CNS) | growth (SF-539 CNS) | growth (UACC-257 melanoma) | growth (M14 melanoma) |
| --- | --- | --- | --- | --- | --- | --- | --- | --- | --- | --- | --- | --- | --- | --- | --- | --- | --- | --- | --- |
| OCCNc1nc(NCCO)nc(Nc2ccc(C3=NN(c4cc(Cl)cc(Cl)c4)C(c4ccc(Cl)cc4)C3)cc2)n1 (centres undefined) | 109% | 14.6% | 15.9% | -22.7% (active) | 60.7% | 58.9% | 2.31% (active) | -19.6% (active) | 7.12% (active) | 0.477% (active) | 4.31% (active) | -43.7% (active) | 7.31% (active) | -57.8% (active) | 19.1% | -68.3% (active) | -45.2% (active) | 48.4% | 1.11% (active) |
| O=C(O)c1cc(N=Nc2ccc(-c3ccc(N=Nc4c(S(=O)(=O)O)cc5ccc(Nc6ccccc6)cc5c4O)cc3)cc2)ccc1O | 116% | 94.5% | 94.6% | 113% | 114% | 89.7% | 104% | 106% | 114% | 109% | 91.3% | 86% | 98% | 112% | 93.1% | 99.7% | 108% | 107% | 106% |
| C#Cc1ccccc1NC(=O)c1sc2nc3c(cc2c1N)CCCCCC3 | 83.4% | 82.7% | 76.8% | 33.4% | 67.6% | 72.1% | 51.4% | 17% | 47.4% | 50% | 74.5% | 8.8% (active) | 5.3% (active) | 92.9% | 48.5% | 75.7% | 62.2% | 96% | 56.5% |
| CC(=O)[C@@H]1CC[C@]2(C(=O)O)CC[C@]3(C)[C@H](CC[C@@H]4[C@@]5(C)Cc6c([nH]c7ccccc67)C(C)(C)[C@@H]5CC[C@]43C)[C@@H]12 | 64% | 77.3% | 74.8% | 44.9% | 80% | 46.4% | 31.4% | 75.1% | 79.6% | 59.4% | 37.8% | 96.1% | 83% | 73.2% | 63.4% | 36% | 74.3% | 84.2% | 78.7% |
| COC(=O)/C=C1\SC(=Nc2cccc(OC)c2)N(CCc2c[nH]c3ccccc23)C1=O | 98.2% | 76.8% | 53% | 80.7% | 46.6% | 28.4% | 61.4% | 76.7% | 75.8% | 69.3% | 40.8% | 80.5% | 66.1% | 49.2% | 82.8% | 61.9% | 83.4% | 61.7% | 64.9% |
| COc1ccc(-c2cc(C(=O)N3N=C(c4ccc(N)cc4)CC3c3ccc(OC)cc3)c3cc(OC)ccc3n2)cc1 (centres undefined) | 94.9% | 93.3% | 60.1% | 85.4% | 56% | 29.5% | 76.6% | 18.9% | 96.3% | 80.2% | 11.8% | 71.3% | 73.6% | 68.2% | 54.9% | 64.1% | 34% | 60.8% | 38.4% |
| COC(=O)c1ccc(NC(=O)CSc2nc(-c3ccc(F)cc3)nc3ccccc23)cc1 | 87.4% | 89.5% | 75.5% | 60.7% | 77.7% | 76.9% | 86.1% | 105% | 93.8% | 88.7% | 81.2% | 60.9% | 58.3% | 109% | 75.8% | 86.2% | 96.9% | 102% | 70.2% |
| c1cc(CNC23CC4CC(CC(C4)C2)C3)cc(C[N+](Cc2cccc(CNC34CC5CC(CC(C5)C3)C4)c2)(Cc2cccc(CNC34CC5CC(CC(C5)C3)C4)c2)Cc2cccc(CNC34CC5CC(CC(C5)C3)C4)c2)c1 (centres undefined) | 33.5% [42 µM] | 37.1% [42 µM] | 33.1% [42 µM] | 3.83% [42 µM] (active) | 32.8% [42 µM] | -56.4% [42 µM] (active) | 16.2% [42 µM] | 18.3% [42 µM] | -40.9% [42 µM] (active) | -4.07% [42 µM] (active) | 4.99% [42 µM] (active) | 6.44% [42 µM] (active) | 16.7% [42 µM] | 4.56% [42 µM] (active) | 26.9% [42 µM] | 54.4% [42 µM] | 16.9% [42 µM] | 41.5% [42 µM] | 24.3% [42 µM] |
| Cc1cc(O)cc(O)c1N=NC1=NCCS1 | 117% | 97.8% | 95.7% | 115% | 109% | 90.3% | 101% | 96.6% | 100% | 103% | 89.7% | 94.3% | 97.1% | 123% | 94.6% | 101% | 100% | 101% | 98% |
| NC(=O)C(O)(c1ccccc1)c1ccccc1 | 99.2% | 105% | 91.6% | 104% | 83.2% | 84.2% | 91% | 102% | 115% | 105% | 99.6% | 113% | 108% | 123% | 110% | 99.7% | 103% | 91.8% | 97.1% |
| Cc1cc(C)n(-c2nc(-c3cccs3)c(C#N)c(=O)[nH]2)n1 | 105% | 92.1% | 81.2% | 96.8% | 102% | 83.8% | 99.9% | 93.1% | 111% | 101% | 87.4% | 92.6% | 108% | 115% | 82.3% | 92.3% | 97.5% | 98.7% | 101% |
| Nc1c(C(=O)Nc2ccccc2)sc2nc3c(cc12)CN(C(=O)OCc1ccccc1)CC3 | 82.7% | 70% | 44.4% | 34% | 52.4% | 35.6% | 50.2% | 50% | 55.3% | 59.4% | 21.5% | 52.3% | 68.4% | 68.2% | 62.2% | 40.7% | 44.9% | 59.6% | 26.5% |
| COC1=CC2C=C(C3N(c4ccccc4)NC(=O)[C@@H]4CCCN34)C(=O)NC2C=C1 (some centres undefined) | 105% | 93.5% | 93.1% | 110% | 124% | 87.6% | 107% | 99.5% | 111% | 112% | 93.3% | 113% | 111% | 116% | 99.8% | 103% | 109% | 108% | 101% |
| O=C(CN1N=C(c2ccc(F)cc2)CCC1=O)Nc1nc2ccccc2s1 | 41.7% | 95.1% | -23.7% (active) | 51.3% | -77.1% (active) | -73.5% (active) | -48.8% (active) | -90.2% (active) | 87.2% | 84.6% | 30.1% | -70.4% (active) | -85.5% (active) | 45.8% | 48% | -46.9% (active) | -82.6% (active) | 88.1% | 41.4% |
| CCOC(=O)C1=C(C)n2nc(CC#N)c(C#N)c2NC1c1ccc(CC)cc1 (centres undefined) | 87.6% | 85.6% | 81.7% |  | 85.9% | 85.5% | 96.5% | 106% | 97.8% | 106% | 106% | 86.8% | 87.5% | 107% | 99.1% | 101% | 110% | 111% | 91.5% |
| NS(=O)(=O)c1ccc(-n2ncc(NC(=O)Nc3ccc(S(=O)(=O)Nc4nccs4)cc3)c2-c2ccccc2)cc1 | 104% | 106% | 94.4% | 108% | 106% | 98.4% | 98.5% | 95.6% | 108% | 109% | 96.1% | 97.2% | 112% | 120% | 101% | 99.3% | 98.2% | 104% | 95.8% |
| CC(=O)ON1CCCC(P(=O)(OCOC(=O)C(C)(C)C)OCOC(=O)C(C)(C)C)C1=O (centres undefined) | -4.94% (active) | -10.6% (active) | 5.37% (active) | 2.52% (active) | -6.66% (active) | -11% (active) | 7.74% (active) | 12.3% | 2.35% (active) | 10.7% | 3.72% (active) | -8.77% (active) | -6.53% (active) | -20.8% (active) | 1.95% (active) | 34.5% | 11.3% | 19.2% | 12.9% |
| Cn1c2ccccc2c2c(OC(=O)c3ccccc3)c3c(nc21)-c1ccccc1C3 | 100% | 92.9% | 73.1% | 105% | 91.5% | 58.2% | 93.1% | 96.9% | 121% | 104% | 104% | 104% | 85.6% | 109% | 96.4% | 100% | 102% | 95.7% | 93.8% |
| O=C1NN(c2ccccc2)C(c2ccc3c(c2)OCO3)N2CCC[C@@H]12 (some centres undefined) | 105% | 88.3% | 91.4% | 106% | 107% | 70.1% | 97.9% | 98.2% | 104% | 101% | 93.8% | 94.9% | 105% | 117% | 94% | 103% | 111% | 99.2% | 96.6% |
| S=C(Nc1ccccc1)c1ccccn1 | 94.7% | 101% | 75.2% | 100% | 84.6% | 74.4% | 91.7% | 96.5% | 67.9% | 120% | 99.7% | 114% | 102% | 128% | 105% | 114% | 91.1% | 31.3% | 90.6% |
| C/C(=N/Nc1nc2ccccc2n1C)c1ccccn1 | -12.1% (active) | 14.7% | -7.45% (active) |  | 15.9% | -4.8% (active) | 4.01% (active) | 9.02% (active) | -4.66% (active) | 16.2% | 5.81% (active) | 11.6% | 28.8% | -12.5% (active) | 10.7% | 8.08% (active) | 0.5% (active) | -29.2% (active) | -4.55% (active) |
| CC(=O)Oc1ccc(O)cc1 | 106% | 97.2% | 113% | 108% | 98.3% | 33.3% | 91.6% | 110% | 120% | 102% | 96.7% | 102% | 95.4% | 115% | 98.8% | 101% | 101% | 83% | 98.3% |
| C[C@H]1[C@H](C)CC[C@]2(C(=O)OCCOCCOCC[P+](c3ccccc3)(c3ccccc3)c3ccccc3)CC[C@]3(C)C(=CC[C@@H]4[C@@]5(C)CC[C@H](OC(=O)C(Cl)Cl)C(C)(C)[C@@H]5CC[C@]43C)[C@H]12 | 15% | 27.8% | 25.3% | 6.27% (active) |  | -15.3% (active) | 11.2% | -38.3% (active) | -7.06% (active) | 26% | 0.14% (active) | -78.5% (active) | -0.496% (active) | -29.5% (active) | 25.9% | -34.8% (active) | 9.4% (active) | -13.6% (active) | 8.99% (active) |
